Screens from PubChem.
MIN6 prolif: inducers of MIN6 beta-cell proliferation, primary screen, ATP luminescence, uHTS | MIN6 cells proliferation, ATPlite luminescence, 48 h; cells starved in 0.2% serum; 100% = growth in 10% serum | proliferation, % at 10 µM | actives 0.29% (n = 330,000) | AID 2380, 2010;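 active means compounds whose signal lies at least 3.5 SD above the mean of all wells on their plate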
FAS TE block: FAS thioesterase domain inhibitors, primary screen, biochemical, fluorescence intensity, uHTS | inhibition, % at 15 µM | Fatty acid synthase (Homo sapiens), P49327 | recombinant FAS-TE, OMFH fluorogenic substrate, fluorescence endpoint | actives 0.67% (n = 360,000);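 active means compounds whose normalised, plate-corrected inhibition of enzyme fluorescence in the single-dose primary screen is 50% or more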
pCIP destab: p/CIP-EGFP fusion destabilizers, primary screen, fluorescence, F442A cells | Q05BA5 | 16 h | decrease of EGFP signal, % at 10 µM | actives 0.01% (n = 290,000) | AID 1984, 2009;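 active means EGFP signal decrease of at least 30% at 10 µM or well 3 SD below plate mean, unless failing retest; inactive means the rest, including hits failing retest or dose response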
MPTP block: mitochondrial permeability transition pore inhibitors, primary screen, biochemical, isolated mouse mitochondria, absorbance | Ca2+ swelling absorbance, 30 min | inhibition, % at 10 µM | AID 602449, 2012 | actives 1.4% (n = 360,000);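 active means inhibition of 50% or more, scaled per plate between neutral and stimulator controls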
GRIN3A LBD mod: binders of NR3A ligand-binding domain, primary screen, biophysical, differential scanning fluorimetry, uHTS; Glutamate receptor ionotropic, NMDA 3A (GRIN3A) ligand-binding domain; AID 1259313, 2017; Tm shift relative to glycine control, % at 25 µM; actives 2.5% (n = 340,000); NR3A LBD differential scanning fluorimetry, Tm shift; 0% = protein alone, 100% = glycine-bound protein;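 active means melting temperature shift of at least 10% of the positive control shift, at one fixed dose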
Rh123 counter: fluorescence retest of MPTP screen hits in isolated mitochondria, single concentration; shares compounds with MPTP block; membrane potential, Rhodamine 123 fluorescence; inhibition, % at 10 µM; actives 78% (n = 5,000); in the data active means inhibition above about 22%
MPTP swell DR: mitochondrial permeability transition pore inhibitors, dose response, biochemical, absorbance, uHTS hits; actives 58% (n = 780); AID 651561, 2012; isolated mitochondria swelling; shares compounds with MPTP block; IC50, µM; in the data active means IC50 below about 20 µM
MPTP cs DR: fluorescent counter-screen in isolated mitochondria, dose response, counter-screen for MPTP inhibitor project, biochemical, fluorescence, uHTS hits. shares compounds with MPTP block. isolated mitochondria counterscreen, fluorescence read-out. IC50, µM. actives 49% (n = 780). AID 651564, 2012; in the data active means IC50 below about 80 µM
Of the large screens only hits and unclear results are named; the others gave an inactive call (follow-up assays come after a bar, where shown); ! = a repeat was not active. This is a sample that favours compounds with a hit; in the whole collection about 4.1% have one here.

C=Cc1ccc(Cn2nc(-c3ccc(C)cc3)ccc2=O)cc1	MPTP block 69 | Rh123 counter 79
Cc1cccc(NC(=O)CSc2cc(C)c(C#N)c3nc4ccccc4n23)c1	MPTP block 85, GRIN3A LBD mod 13 | Rh123 counter 58
O=C(NNC(=S)Nc1ccc(Cl)cc1Cl)c1ccncc1	MPTP block 63 | Rh123 counter inactive | MPTP swell DR inactive | MPTP cs DR 42
CCOC(=O)C1=C(CC)Nc2ccccc2N=C1NC(=O)Nc1ccc(Cl)c(Cl)c1	MPTP block 97, GRIN3A LBD mod 28 | Rh123 counter 62
Nc1nc2ccccc2n1C(=O)c1ccccc1	none
CN(Cc1ccccc1)C(=O)CCCn1c(=O)c2cccn2c2cccnc21	none
CCC(C(=O)OCC(=O)Nc1ccc(SC(F)F)cc1)c1ccccc1 (stereo not given)	MPTP block 78, GRIN3A LBD mod 12 (no result: MIN6 prolif) | Rh123 counter 88
CCn1cc(CN2CCCC(C(=O)c3ccc(-c4ccccc4)cc3)C2)cn1 (stereo not given)	MPTP block 58 | Rh123 counter inactive | MPTP swell DR 19 | MPTP cs DR 26
CCOC(=O)NC(=O)/C(C#N)=N\Nc1cccc(Cl)c1	MPTP block 93 | Rh123 counter 73
O=C(O)c1ccccc1C(=O)c1cccc2c(Br)cccc12	none (no result: MIN6 prolif, pCIP destab)
CCN(CC)C(=S)Nc1ccc2nc3n(c(=O)c2c1)CCCCC3	none
O=C(Nc1ccc(Cl)c([N+](=O)[O-])c1)Nc1nc2ccccc2s1	none (no result: FAS TE block, MPTP block, GRIN3A LBD mod)
S=C(NCCN(C1CCCCC1)C1CCCC1)Nc1cccc(Cl)c1	none
CCc1ccc(OCC(=O)NC(C)C)cc1	none
Fc1cccc(NC(=S)NC2CCCCCCC2)c1	MPTP block 75 | Rh123 counter 98
CCOc1ccc(-c2cc(C(=O)Nc3ccc4c(c3)OCCO4)c3ccccc3n2)cc1	none
COC(=O)c1ccc2c(=O)n(CCCCCC(=O)N3CCN(c4ccccc4)CC3)c(=O)[nH]c2c1	MPTP block 64 | Rh123 counter 46
Cc1cc(C)cc(Cn2cc(CN3CC(N4CCN(Cc5ccccc5F)CC4)CS3(=O)=O)nn2)c1 (stereo not given)	none (no result: MIN6 prolif, pCIP destab, GRIN3A LBD mod)
C/C(=N\NC(=O)c1nnn(-c2nonc2N)c1CN(C)c1ccccc1)c1ccc(O)cc1	none
CCCCN(C=O)c1c(CC)nc2c(OCC(=O)c3ccc(F)cc3)cccn12	none (no result: MIN6 prolif, pCIP destab, GRIN3A LBD mod)
O=S1(=O)CC(N2CCSCC2)CN1Cc1cn(Cc2ccc(Cl)cc2)nn1 (stereo not given)	none (no result: MIN6 prolif, pCIP destab, GRIN3A LBD mod)
O=[N+]([O-])c1cc(C(F)(F)F)ccc1NCCNC(=S)Nc1ccc(Cl)cc1	MPTP block 94, GRIN3A LBD mod 15 | Rh123 counter 70
O=C(NC(NC(=S)Nc1c(Cl)cc(Cl)cc1Cl)C(Cl)(Cl)Cl)OCc1ccccc1 (stereo not given)	MPTP block 78, GRIN3A LBD mod 21 | Rh123 counter 63
O=C(Cc1nc2ccccc2[nH]1)c1cccc([N+](=O)[O-])c1	MPTP block 91 | Rh123 counter 79
COC(=O)c1ccc2nc(Nc3nc4c(F)cc(F)cc4s3)sc2c1	MPTP block 101, GRIN3A LBD mod 22 | Rh123 counter 64
CCCCCCCCCCCCCCCC[n+]1ccccc1	MPTP block 53! (no result: MIN6 prolif, pCIP destab) | Rh123 counter 107
COC(=O)[C@@]12C[C@@H](CC(=O)NCc3ccc(OC)c(OC)c3)C(=O)N(Cc3cccc4ccccc34)C1=CCC(C)(C)C2	none (no result: MIN6 prolif, FAS TE block, pCIP destab, GRIN3A LBD mod)
COc1ccccc1CNc1nc(NCC2CC2)nc2ccsc12	MPTP block 80 (no result: MIN6 prolif, pCIP destab, GRIN3A LBD mod) | Rh123 counter 92
N#C/C(=N/Nc1ccc(OC(F)(F)F)cc1)C(N)=S	MPTP block 83, GRIN3A LBD mod 16 | Rh123 counter 87
COc1ccc(C(=O)OCC(=O)c2ccco2)cc1[N+](=O)[O-]	none (no result: MIN6 prolif, pCIP destab, GRIN3A LBD mod)
N#C/C(=C\c1cccc(Oc2ccc(C(F)(F)F)cc2[N+](=O)[O-])c1)c1nc2ccccc2[nH]1	MPTP block 155 | Rh123 counter 105
O=C(CN1CCN(Cc2ccc(Cl)cc2)C1=O)NCCCN1CCN(c2ccc(F)cc2)CC1	MPTP block 69 | Rh123 counter inactive | MPTP swell DR 11 | MPTP cs DR 12
Cc1ccc(Nc2nc(NCc3ccco3)c3ccccc3n2)cc1	MPTP block 93 | Rh123 counter 89
Cn1nc(C(C)(C)C)cc1NC(=O)Nc1cc(Cl)cc(Cl)c1	MPTP block 84 | Rh123 counter 73
O=[N+]([O-])c1ccc(NN=Cc2cccc3ccccc23)cc1	MPTP block 89, GRIN3A LBD mod 34 (no result: MIN6 prolif, pCIP destab) | Rh123 counter 71
Cc1ccc(S(=O)(=O)N2CC3(O)CN(C(=O)OC(C)C)N(C(=O)OC(C)C)CC3(OC(=O)NCc3ccccc3)C2)cc1 (stereo not given)	none (no result: MIN6 prolif, pCIP destab, GRIN3A LBD mod)
O=C(CC1SC(=Nc2ccc(OC(F)F)cc2)N(CCC2=CCCCC2)C1=O)Nc1ccccc1F (stereo not given)	MPTP block 95.7 | Rh123 counter 71.8
FC(F)(F)c1cccc(N2CCN(C(=S)NC3CCCC3)CC2)c1	none
COC(=O)c1c(NC(=O)C2CCCCC2)sc2c1CCN(C(C)C)C2	MPTP block 55 | Rh123 counter inactive | MPTP swell DR inactive | MPTP cs DR inactive
CCCCNS(=O)(=O)c1ccc2nc(SCC(=O)Nc3sccc3C#N)[nH]c2c1	MPTP block 79, GRIN3A LBD mod 14 | Rh123 counter inactive | MPTP swell DR 11 | MPTP cs DR <2.5
Cn1nccc1NC(=O)Nc1cccc(Cl)c1	none
COc1cc(/C=C(\C#N)c2nc3ccccc3[nH]2)cc(Br)c1OCc1ccccc1	MPTP block 64, GRIN3A LBD mod 17 | Rh123 counter 73
COc1ccc(/C=N/NC(=O)c2nnn(-c3nonc3N)c2C)cc1OC	none (no result: MIN6 prolif, pCIP destab, GRIN3A LBD mod)
CCCn1c(=S)[nH]c2cc(C(=O)N3CCc4ccccc43)ccc2c1=O	MPTP block 60.1 | Rh123 counter 47.8
Oc1ccccc1/C=N/Nc1nc2ccccc2o1	none
C#Cc1ccc([C@@H]2C=C(C(=O)N3CCN(Cc4ccccc4)CC3)O[C@H](OCCCCO)C2)cc1	none (no result: GRIN3A LBD mod)
C=C(C)COc1ccc(-c2[nH]ncc2-c2ccccc2OC)c(O)c1	none
